Consider 25 compounds from PubChem BioAssay AID651864 (Broad Institute, 2012).

Structures are written as SMILES. Measured potencies and affinities stand elsewhere. The source made the active and inactive calls. The rule behind the calls is not given here.

The test is described as follows: HeLa cell cytotoxicity, dose response, cytotoxicity control, 24 h, plate reader, powder samples, set 3 (AID 651864).

As to `Cc1ccccc1CC(=O)NC1CCCC1`, the compound was called inactive.
In the case of `CCn1nnnc1CCc1ccc(N2CCCC2)cc1` it was “inactive”; in that of `CCn1nnnc1NCc1cccc(N2CCCC2)c1`, “inactive”.
`CCn1nnnc1NCc1ccccc1N1CCCC1`: the call was inactive.
In the case of `c1ccc(-n2nnnc2NCc2ccc(N3CCCC3)cc2)cc1` it was “inactive”; in that of `CCn1nnnc1NCc1ccc(C(C)C)cc1`, “inactive”; in that of `CC(C)NC(=O)Cc1ccc(-c2ccccc2)cc1`, “inactive”.
Consider `CCn1nnnc1NCc1ccc(N2CCCCC2)cc1`, for which the outcome was inactive.
In the case of `O=C(Cc1ccc(-c2ccccc2)cc1)NC1CC1` it was “inactive”; in that of `Fc1ccc(Cn2nnnc2NCc2ccc(N3CCCC3)cc2)cc1`, “inactive”.
The value for `O=C(Cc1ccccc1OC(F)(F)F)NC1CCCC1` was “inactive”; that for `O=C(Cc1ccc(-c2ccccc2)cc1)NC1CCOCC1` was “inactive”.
In the case of `O=C(Cc1ccccc1C(F)(F)F)NC1CCCC1` it was “inactive”.
Turning to `O=C(Cc1ccccc1Cl)NC1CCCC1`, the outcome was inactive.
In the case of `CCn1nnnc1NCc1ccc(N2CCCC2)cc1` it was “inactive”.
In the case of `CC(C)(C)OC(=O)N1CC(NC(=O)Cc2ccc(-c3ccccc3)cc2)C1`, the compound was called inactive.
The value for `COc1ccc(CC(=O)NC2CCCC2)cc1` was “inactive”; that for `CC(C)c1ccc(CNc2nnnn2C)cc1` was “inactive”; that for `Cn1nnnc1NCc1ccc(N2CCCC2)cc1` was “inactive”.
In the case of `CCn1nnc(NCc2ccc(C)cc2)n1` it was “inactive”.
The value for `O=C(Cc1ccc(-c2ccccc2)cc1)NC1CCC1` was “inactive”; that for `O=C(Cc1cccc(F)c1)NC1CCCC1` was “inactive”; that for `O=C(Cc1cccc(OC(F)(F)F)c1)NC1CCCC1` was “inactive”.
`O=C(Cc1ccccc1F)NC1CCCC1`: the compound was classed as inactive.
In the case of `c1ccc(Cn2nnnc2NCc2ccc(N3CCCC3)cc2)cc1` it was “inactive”.
